Measured values reported in the supplement of paper PMC10849652.
About 7,900 targets were measured; listed, in parts, are those with a hit and a random draw of the rest. About 0.6% of all pairs of compound and target were hits.

Tests used:
Assay in all cases: log2 fold change, soluble protein after heating vs DMSO (PISA); higher = thermal stabilisation; K562 cells, 10 uM, 30 min; active = over 0.2 and 3.5 SD of the protein, either way, in both replicates (recomputed)
[1] = compound: C1COCCN1CCN2C3=CC=CC=C3N=C2NC(=O)C4=CC(=CC=C4)[N+](=O)[O-] [IRAK-1-4 Inhibitor I]
Summary of the method: (§1)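 K562 cells (2×10^6 cells/mL) were treated with 10 μM compound for 30 min, and aliquots were heated for 3 min over 48°C-58°C. Pooled aliquots were extracted in PBS with 0.5% NP-40 at 4°C, and the supernatant after 21,000xg for 90 min was measured by TMTpro 16plex LC-MS/MS with channel sums equalised. Reported thermal stability, relative to control samples and from duplicates, is a log2 fold change.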

[2] = compound: C=CC(=O)N1CCC[C@@H](n2nc(-c3ccc(Oc4ccccc4)cc3)c3c(N)ncnc32)C1 [ibrutinib]
Summary of the method: as §1

[3] = compound: CC(=O)c1cnc2ccc(-c3cc(Cl)c(O)c(Cl)c3)nc2c1N[C@H]1CC[C@H](CN(C)C)CC1
Summary of the method: as §1

[4] = compound: CC(C)(C)Cn1c(N)nc2ccc(-c3[nH]c(C(C)(C)C)nc3-c3ccc(F)cc3)nc21 [ralimetinib]
Summary of the method: as §1

[5] = compound: CC(C)(O)CC(=O)NCCn1ccc2ncnc(Nc3ccc(Oc4cccc(C(F)(F)F)c4)c(Cl)c3)c21
Summary of the method: as §1

[6] = compound: CC(C)C1=C2N=C(C=C(N2N=C1)NCC3=CC=CC=C3)NCCCCCCN
Summary of the method: as §1

[7] = compound: CC(C)C[C@@H](C=O)NC(=O)[C@H](CC(C)C)NC(=O)[C@H](CC(C)C)NC(=O)OCc1ccccc1
Summary of the method: as §1

[8] = compound: CC(C)N(C[C@H]1O[C@@H](n2cnc3c(N)ncnc32)[C@H](O)[C@@H]1O)[C@H]1C[C@@H](CCc2nc3cc(C(C)(C)C)ccc3[nH]2)C1 [pinometostat]
Summary of the method: as §1

[9] = compound: CC1=C(C(CC(=O)N1)C2=CC=C(C=C2)C(F)(F)F)C(=O)NC3=C(C=C4C(=C3)C=NN4)F
Summary of the method: as §1

[10] = compound: CC1=C(C2=C(C=C1)C(=O)C3=CC=CC=C3N2CCCN)C
Summary of the method: as §1

[11] = compound: CC1=C(C=C(C=C1)NC(=O)C2=CC(=CC=C2)C(C)(C)C#N)NC3=CC4=C(C=C3)N=CN(C4=O)C
Summary of the method: as §1

[12] = compound: CC1=C(C=C(C=C1)NC(=O)C2=CC(=CC=C2)N(C)C)NC(=O)C3=CC=C(C=C3)O
Summary of the method: as §1

[13] = compound: CC1=CC=C(C=C1)SC2=C3C=C(SC3=CN=C2)C(=O)N
Summary of the method: as §1

[14] = compound: CC1=NC(=CC=C1)C2=C(N=C(N2)C(C)(C)C)C3=CC4=NC=CN=C4C=C3
Summary of the method: as §1

[15] = compound: CCCCN(Cc1ccc(C(=O)NO)cc1)C(=O)Nc1ccccc1 [Nexturastat A]
Summary of the method: as §1

[16] = compound: CCCS(=O)(=O)Nc1ccc(F)c(C(=O)c2c[nH]c3ncc(-c4ccc(Cl)cc4)cc23)c1F [vemurafenib]
Summary of the method: as §1

[17] = compound: CCCS(=O)(=O)Nc1ccc(F)c(C(=O)c2c[nH]c3ncc(Cl)cc23)c1F
Summary of the method: as §1

[18] = compound: CCCc1cc(C)[nH]c(=O)c1CNC(=O)c1cc(-c2ccnc(N3CCN(C)CC3)c2)cc2c1cnn2C(C)C
Summary of the method: as §1

[19] = compound: CCN(CC)Cc1ccc2cc(COC(=O)Nc3ccc(C(=O)NO)cc3)ccc2c1 [givinostat]
Summary of the method: as §1

[20] = compound: CCN(CCCOc1ccc2c(Nc3cc(CC(=O)Nc4cccc(F)c4)[nH]n3)ncnc2c1)CCOP(=O)(O)O [barasertib]
Summary of the method: as §1

Measured: log2 fold change

MRPS21 (UniProt P82921)
inactive: [1] -0.143 | [2] 0.029 | [3] 0.172 | [4] -0.038 | [5] -0.069 | [6] 0.063 | [7] 0.063 | [8] 0.052 | [9] -0.091 | [10] -0.207 | [11] 0.015 | [12] -0.059 | [13] 0.215 | [14] 0.107 | [15] 0.093 | [16] 0.079 | [17] 0.132 | [18] -0.018 | [19] -0.016 | [20] -0.156

MT-ND2 (UniProt P03891)
Sequence of UniProt P03891 (P03891 whole entry, looked up): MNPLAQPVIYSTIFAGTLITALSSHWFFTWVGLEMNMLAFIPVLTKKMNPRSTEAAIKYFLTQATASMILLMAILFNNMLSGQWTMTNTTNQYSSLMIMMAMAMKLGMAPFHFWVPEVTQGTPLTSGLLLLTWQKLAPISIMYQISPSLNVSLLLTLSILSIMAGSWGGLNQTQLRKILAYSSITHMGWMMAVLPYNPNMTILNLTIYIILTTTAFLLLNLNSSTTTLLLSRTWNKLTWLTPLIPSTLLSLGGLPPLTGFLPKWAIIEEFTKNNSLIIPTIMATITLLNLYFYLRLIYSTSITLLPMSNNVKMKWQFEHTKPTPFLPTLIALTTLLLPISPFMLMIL
inactive: [1] -0.021 | [2] -0.042 | [3] -0.171 | [4] -0.119 | [6] -0.221 | [7] -0.089 | [8] -0.075 | [9] -0.076 | [10] 0.113 | [12] 0.109 | [13] -0.047 | [14] 0.062 | [16] 0.065 | [17] 0.198 | [18] -0.123 | [19] 0.006 | [20] 0.079

MYH11 isoform 2 (UniProt P35749)
Sequence of UniProt P35749 (P35749 whole entry, looked up): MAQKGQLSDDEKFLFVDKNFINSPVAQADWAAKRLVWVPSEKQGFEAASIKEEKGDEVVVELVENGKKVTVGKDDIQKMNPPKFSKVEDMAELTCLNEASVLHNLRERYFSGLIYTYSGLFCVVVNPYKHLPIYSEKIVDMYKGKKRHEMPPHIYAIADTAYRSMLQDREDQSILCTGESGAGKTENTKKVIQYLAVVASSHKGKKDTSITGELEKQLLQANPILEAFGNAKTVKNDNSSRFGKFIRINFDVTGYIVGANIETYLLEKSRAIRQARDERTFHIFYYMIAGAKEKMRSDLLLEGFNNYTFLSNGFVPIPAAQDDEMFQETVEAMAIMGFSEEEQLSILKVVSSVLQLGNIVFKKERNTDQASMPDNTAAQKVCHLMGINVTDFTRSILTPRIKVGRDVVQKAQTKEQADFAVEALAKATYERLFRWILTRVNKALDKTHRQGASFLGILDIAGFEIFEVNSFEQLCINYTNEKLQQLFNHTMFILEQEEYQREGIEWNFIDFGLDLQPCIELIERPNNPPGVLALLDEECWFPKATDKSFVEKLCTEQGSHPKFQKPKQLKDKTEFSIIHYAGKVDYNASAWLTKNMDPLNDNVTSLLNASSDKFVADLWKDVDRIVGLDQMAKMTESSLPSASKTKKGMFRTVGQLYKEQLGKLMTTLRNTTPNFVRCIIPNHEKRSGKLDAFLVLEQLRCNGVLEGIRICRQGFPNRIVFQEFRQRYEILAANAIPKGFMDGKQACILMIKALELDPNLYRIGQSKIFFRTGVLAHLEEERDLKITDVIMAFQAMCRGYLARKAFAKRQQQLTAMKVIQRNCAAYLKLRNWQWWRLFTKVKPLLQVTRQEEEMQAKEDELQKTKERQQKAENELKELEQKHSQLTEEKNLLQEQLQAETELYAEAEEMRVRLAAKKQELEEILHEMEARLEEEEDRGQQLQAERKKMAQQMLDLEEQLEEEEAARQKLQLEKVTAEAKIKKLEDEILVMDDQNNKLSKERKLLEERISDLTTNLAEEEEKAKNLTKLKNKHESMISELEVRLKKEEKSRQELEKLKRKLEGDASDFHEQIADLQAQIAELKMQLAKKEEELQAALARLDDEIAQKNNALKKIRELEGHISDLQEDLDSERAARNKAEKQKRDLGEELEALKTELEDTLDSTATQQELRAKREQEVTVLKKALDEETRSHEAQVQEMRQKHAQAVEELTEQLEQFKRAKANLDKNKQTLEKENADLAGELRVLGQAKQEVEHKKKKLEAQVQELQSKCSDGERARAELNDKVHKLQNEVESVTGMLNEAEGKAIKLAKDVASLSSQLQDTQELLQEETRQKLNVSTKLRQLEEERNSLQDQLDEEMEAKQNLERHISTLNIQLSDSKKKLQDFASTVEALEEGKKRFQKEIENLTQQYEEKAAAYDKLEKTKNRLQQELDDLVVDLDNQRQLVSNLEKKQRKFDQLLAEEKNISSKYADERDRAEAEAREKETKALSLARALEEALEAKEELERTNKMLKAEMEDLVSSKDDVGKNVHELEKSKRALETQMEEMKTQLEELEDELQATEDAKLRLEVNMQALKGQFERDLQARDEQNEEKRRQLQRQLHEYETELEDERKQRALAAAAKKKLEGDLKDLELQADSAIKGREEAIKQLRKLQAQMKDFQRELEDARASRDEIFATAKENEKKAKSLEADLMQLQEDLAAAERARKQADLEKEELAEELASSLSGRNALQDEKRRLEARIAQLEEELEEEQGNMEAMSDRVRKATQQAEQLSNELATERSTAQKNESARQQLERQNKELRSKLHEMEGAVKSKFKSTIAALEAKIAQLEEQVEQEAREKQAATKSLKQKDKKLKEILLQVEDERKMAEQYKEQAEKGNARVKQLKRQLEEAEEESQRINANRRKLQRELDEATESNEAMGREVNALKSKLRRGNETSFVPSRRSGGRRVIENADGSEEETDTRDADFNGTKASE
inactive: [1] 0.035 | [2] -0.013 | [3] 0.028 | [4] -0.016 | [5] -0.107 | [6] 0.056 | [7] -0.002 | [8] -0.042 | [9] 0.027 | [10] -0.024 | [11] 0.009 | [12] 0.057 | [13] -0.003 | [14] 0.004 | [15] -0.014 | [16] 0.051 | [17] -0.006 | [18] -0.253 | [19] 0.032 | [20] 0.057

NME7 (UniProt Q9Y5B8)
Sequence of UniProt Q9Y5B8 (Q9Y5B8 whole entry, looked up): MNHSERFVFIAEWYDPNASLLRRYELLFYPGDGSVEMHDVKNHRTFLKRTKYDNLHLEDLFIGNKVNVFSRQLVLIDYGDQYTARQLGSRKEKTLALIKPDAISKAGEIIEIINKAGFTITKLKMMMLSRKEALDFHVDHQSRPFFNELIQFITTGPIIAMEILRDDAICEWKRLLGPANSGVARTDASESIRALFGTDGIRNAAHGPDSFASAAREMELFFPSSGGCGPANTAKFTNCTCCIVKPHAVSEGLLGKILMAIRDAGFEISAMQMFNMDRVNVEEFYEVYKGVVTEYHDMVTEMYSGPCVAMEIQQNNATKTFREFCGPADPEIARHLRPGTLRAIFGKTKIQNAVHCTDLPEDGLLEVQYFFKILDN
inactive: [1] 0.056 | [2] -0.054 | [3] -0.038 | [4] 0.095 | [5] -0.116 | [6] -0.066 | [7] 0.059 | [8] 0.065 | [10] -0.086 | [11] -0.008 | [12] -0.089 | [13] -0.021 | [14] 0.059 | [15] 0.024 | [16] -0.037 | [17] 0.081 | [18] -0.06 | [19] -0.202 | [20] 0.042

NSUN2 (UniProt Q08J23)
Sequence of UniProt Q08J23 (Q08J23 whole entry, looked up): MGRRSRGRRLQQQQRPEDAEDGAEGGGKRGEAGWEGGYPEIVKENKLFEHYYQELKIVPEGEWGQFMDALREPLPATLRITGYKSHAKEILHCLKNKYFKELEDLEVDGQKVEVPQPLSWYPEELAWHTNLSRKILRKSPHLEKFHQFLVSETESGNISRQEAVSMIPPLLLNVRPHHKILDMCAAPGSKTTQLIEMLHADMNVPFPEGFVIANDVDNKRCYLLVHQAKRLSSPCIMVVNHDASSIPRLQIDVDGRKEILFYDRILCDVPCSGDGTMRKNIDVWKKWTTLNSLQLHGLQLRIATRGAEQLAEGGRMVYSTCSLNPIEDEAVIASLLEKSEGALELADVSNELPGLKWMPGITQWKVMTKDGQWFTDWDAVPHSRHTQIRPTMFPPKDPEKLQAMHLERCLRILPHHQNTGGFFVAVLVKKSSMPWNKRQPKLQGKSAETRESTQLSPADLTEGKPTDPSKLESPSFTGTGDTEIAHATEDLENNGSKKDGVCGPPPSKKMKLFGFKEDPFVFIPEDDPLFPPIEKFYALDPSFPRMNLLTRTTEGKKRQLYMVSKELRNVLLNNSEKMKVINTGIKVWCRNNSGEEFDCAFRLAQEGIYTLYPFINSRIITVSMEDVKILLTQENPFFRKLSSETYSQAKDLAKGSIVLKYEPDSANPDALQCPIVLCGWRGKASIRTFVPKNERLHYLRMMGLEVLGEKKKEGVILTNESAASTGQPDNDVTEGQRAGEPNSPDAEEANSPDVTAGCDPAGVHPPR
inactive: [1] -0.02 | [2] -0.029 | [3] -0.165 | [4] 0.062 | [5] -0.008 | [7] 0.026 | [8] 0.058 | [9] 0.008 | [10] -0.075 | [11] -0.042 | [12] 0.013 | [13] -0.021 | [14] -0.009 | [15] 0.037 | [16] 0.016 | [17] 0.061 | [18] 0.019 | [19] -0.204 | [20] 0.037
active: [6] -0.314

NECTIN2 isoform 2 (UniProt Q92692)
inactive: [1] -0.018 | [2] 0.047 | [3] 0.03 | [4] 0.081 | [5] 0.1 | [6] 0.059 | [7] 0.008 | [8] -0.008 | [9] 0 | [11] -0.037 | [12] 0.011 | [14] -0.104 | [15] 0.17 | [16] 0.033 | [18] -0.028 | [19] 0.054 | [20] 0.005

NFYB (UniProt P25208)
inactive: [1] 0.07 | [2] -0.051 | [3] 0.019 | [4] 0.016 | [6] 0.054 | [7] -0.007 | [8] -0.043 | [9] 0.026 | [11] -0.012 | [12] -0.118 | [13] -0.023 | [14] 0.025 | [16] 0.026 | [17] 0.025 | [18] 0.044 | [19] -0.012 | [20] 0.049
active: [10] 0.411

OVCA2 (UniProt Q8WZ82)
inactive: [1] -0.087 | [2] 0.023 | [3] -0.019 | [4] -0.1 | [7] 0.095 | [8] 0.021 | [9] 0.044 | [12] -0.132 | [13] 0.013 | [14] 0.086 | [17] -0.048 | [18] -0.305 | [20] 0.06

NDUFB1 (UniProt O75438)
Sequence of UniProt O75438 (O75438 whole entry, looked up): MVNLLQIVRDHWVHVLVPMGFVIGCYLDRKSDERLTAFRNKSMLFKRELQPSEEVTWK
inactive: [1] 0.034 | [2] 0.024 | [3] 0.06 | [5] -0.043 | [6] -0.052 | [8] 0.065 | [9] 0.059 | [10] 0.158 | [11] -0.087 | [13] -0.08 | [14] 0.067 | [15] 0.027 | [16] -0.001 | [17] 0.065 | [18] 0.025 | [19] -0.015 | [20] -0.009

NA, A0A2R8Y3M9
inactive: [1] 0.087 | [2] 0.215 | [3] -0.207 | [4] -0.08 | [7] 0.056 | [8] -0.001 | [9] 0.253 | [11] -0.126 | [12] 0.546 | [13] 0.225 | [14] 0.178 | [17] -0.086 | [20] -0.138

NPM3 (UniProt O75607)
Sequence of UniProt O75607 (O75607 whole entry, looked up): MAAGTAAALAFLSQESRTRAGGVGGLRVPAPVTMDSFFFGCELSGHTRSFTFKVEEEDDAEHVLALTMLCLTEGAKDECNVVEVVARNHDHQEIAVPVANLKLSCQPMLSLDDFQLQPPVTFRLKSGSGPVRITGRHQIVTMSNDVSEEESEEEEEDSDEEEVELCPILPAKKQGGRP
active: [10] -0.521
inactive: [1] -0.057 | [2] -0.016 | [3] -0.004 | [4] 0.045 | [6] 0.078 | [7] 0.053 | [8] 0.052 | [9] 0.088 | [11] 0.003 | [12] -0.004 | [13] -0.005 | [14] -0.056 | [16] -0.04 | [17] 0.041 | [18] -0.015 | [19] 0.019 | [20] -0.083

ORC5 (UniProt O43913)
Sequence of UniProt O43913 (O43913 whole entry, looked up): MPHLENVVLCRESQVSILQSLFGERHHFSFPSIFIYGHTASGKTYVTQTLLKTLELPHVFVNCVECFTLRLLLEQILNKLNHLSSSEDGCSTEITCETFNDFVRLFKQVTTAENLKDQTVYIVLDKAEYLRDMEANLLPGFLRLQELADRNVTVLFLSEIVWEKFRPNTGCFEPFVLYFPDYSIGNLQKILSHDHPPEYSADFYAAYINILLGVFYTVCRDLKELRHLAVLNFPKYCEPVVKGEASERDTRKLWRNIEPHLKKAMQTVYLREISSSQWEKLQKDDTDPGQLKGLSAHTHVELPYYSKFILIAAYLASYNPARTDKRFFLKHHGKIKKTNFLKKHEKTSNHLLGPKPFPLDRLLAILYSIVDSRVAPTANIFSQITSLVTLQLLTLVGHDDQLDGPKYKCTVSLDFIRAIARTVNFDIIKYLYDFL
inactive: [1] 0.024 | [2] -0.014 | [3] -0.306 | [4] 0.015 | [6] -0.134 | [7] 0.005 | [8] 0.128 | [9] -0.005 | [10] 0.08 | [11] -0.193 | [12] -0.089 | [13] 0 | [14] -0.038 | [16] 0.058 | [17] 0.058 | [18] 0.058 | [19] -0.009 | [20] 0.025

MLST8 (UniProt Q9BVC4)
Sequence of UniProt Q9BVC4 (Q9BVC4 whole entry, looked up): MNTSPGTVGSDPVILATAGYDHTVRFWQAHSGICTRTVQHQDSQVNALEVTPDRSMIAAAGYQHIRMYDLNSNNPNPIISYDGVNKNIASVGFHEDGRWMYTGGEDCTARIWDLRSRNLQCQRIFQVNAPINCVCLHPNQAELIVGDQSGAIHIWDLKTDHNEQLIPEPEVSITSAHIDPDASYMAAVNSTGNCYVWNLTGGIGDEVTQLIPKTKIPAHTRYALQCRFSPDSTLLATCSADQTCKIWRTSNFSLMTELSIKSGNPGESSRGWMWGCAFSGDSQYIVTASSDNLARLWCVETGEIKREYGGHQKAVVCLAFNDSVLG
inactive: [1] 0.002 | [2] -0.048 | [3] 0.099 | [5] -0.049 | [6] -0.136 | [8] -0.093 | [9] 0.02 | [10] 0.037 | [11] 0.118 | [13] 0.094 | [14] -0.079 | [15] 0.001 | [16] 0.009 | [17] 0.031 | [18] -0.035 | [19] -0.058 | [20] 0.038

OPHN1 (UniProt O60890)
inactive: [1] -0.086 | [2] -0.145 | [3] -0.021 | [4] -0.033 | [5] -0.146 | [6] 0.12 | [7] -0.042 | [8] -0.062 | [9] -0.034 | [10] 0.069 | [11] -0.146 | [12] -0.029 | [14] 0.218 | [15] -0.12 | [18] -0.018 | [19] 0.049 | [20] -0.037

PAFAH2 (UniProt Q99487)
inactive: [1] 0.106 | [2] 0.048 | [3] -0.012 | [4] -0.033 | [6] 0.025 | [7] 0.007 | [8] -0.011 | [10] 0.02 | [11] -0.09 | [12] 0.006 | [13] 0.019 | [14] -0.038 | [16] 0.093 | [17] -0.015 | [19] 0.059 | [20] -0.044

NDUFB10 (UniProt O96000)
inactive: [1] 0.015 | [2] 0.009 | [3] -0.001 | [4] -0.057 | [5] -0.018 | [6] -0.11 | [7] 0.023 | [8] -0.018 | [9] 0 | [10] 0.009 | [11] -0.093 | [12] -0.008 | [13] 0.001 | [14] 0.05 | [15] -0.002 | [16] -0.019 | [17] 0 | [18] -0.126 | [19] -0.023 | [20] 0.02

NRGN (UniProt Q92686)
Sequence of UniProt Q92686 (Q92686 whole entry, looked up): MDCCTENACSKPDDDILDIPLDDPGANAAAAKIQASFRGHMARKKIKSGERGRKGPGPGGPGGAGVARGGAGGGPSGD
inactive: [1] 0.151 | [2] 0.079 | [3] 0.034 | [4] 0.007 | [5] 0.053 | [6] 0.058 | [7] -0.199 | [8] 0.21 | [9] 0.108 | [12] -0.168 | [13] 0.087 | [14] -0.171 | [15] 0.143 | [17] 0.032 | [19] -0.034 | [20] -0.14

OGFOD2 (UniProt Q6N063)
Sequence of UniProt Q6N063 (Q6N063 whole entry, looked up): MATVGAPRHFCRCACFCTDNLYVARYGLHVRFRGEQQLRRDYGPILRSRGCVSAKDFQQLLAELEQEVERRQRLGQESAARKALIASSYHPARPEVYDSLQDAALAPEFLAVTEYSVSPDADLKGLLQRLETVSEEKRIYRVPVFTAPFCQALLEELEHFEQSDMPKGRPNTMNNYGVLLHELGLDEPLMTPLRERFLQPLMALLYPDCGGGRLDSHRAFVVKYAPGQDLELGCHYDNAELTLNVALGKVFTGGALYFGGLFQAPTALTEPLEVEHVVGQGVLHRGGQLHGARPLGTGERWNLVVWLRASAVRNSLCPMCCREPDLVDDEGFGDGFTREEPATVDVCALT
inactive: [1] 0.016 | [2] -0.023 | [3] -0.102 | [4] 0.011 | [5] -0.031 | [6] -0.079 | [7] 0.002 | [8] 0.025 | [9] -0.001 | [10] -0.073 | [12] -0.007 | [14] -0.091 | [15] 0.117 | [16] 0.001 | [18] 0.037 | [19] -0.041 | [20] 0.059

NUMBL (UniProt Q9Y6R0)
inactive: [1] 0.144 | [2] -0.032 | [4] -0.032 | [5] 0.044 | [6] -0.026 | [7] 0.162 | [8] 0.111 | [9] -0.024 | [11] 0.011 | [12] -0.045 | [13] -0.018 | [14] -0.081 | [15] 0.121 | [16] -0.144 | [17] -0.005 | [18] 0.249 | [19] 0 | [20] 0.069
active: [3] -0.349
